From PubChem BioAssay
LASV entry inh = inhibitors of Lassa virus binding or cell entry; Potency, µM (top dose mostly 37.9 µM), for the others: at the top dose activity change, negative = inhibition, usual class: inhibitors; 300,000 compounds, 1.2% hits; Lassa virus pseudotype entry inhibition, cell reporter; AID 540256; calls by dose curve; tested in HEK293 cells; also: potency is read from the fitted curve at half-maximal effect; % is scaled to controls: 0 for no effect and ±100 for the full control effect; nearly all actives have a fitted effect of over 50% in size
FMDV antiviral = antivirals against foot and mouth disease virus; FMDV antiviral cell-based qHTS; Potency, µM (series often up to 57.9 µM), inactives show at the highest dose activity change, negative = inhibition, usual class: inhibitors; 410,000 compounds, 1.2% hits; AID 1159524; calls by dose curve; tested in HEK293T cells; also: read-out not given here; potency is read from the fitted curve at half-maximal effect; % is scaled to controls: 0 for no effect and ±100 for the full control effect; nearly all actives have a fitted effect of over 45% in size
SARS PLP yeast = SARS-CoV PLP inhibition in yeast | Potency, µM (top dose mostly 32.9 µM), for inactives: top-dose activity, positive = growth rescue, most hits filed as activators | S. cerevisiae expressing SARS-CoV PLpro, growth rescue | 330,000 compounds, 0.19% hits | AID 485353; calls by dose curve; also: potency is read from the fitted curve at half-maximal effect; 0% is about no effect; nearly all actives have a fitted effect of over 55% in size
HCV inhibitor = inhibitors of hepatitis C virus infection | Huh7.5.1 HCVcc-Cre infection, luciferase reporter, 44 h | AID 651820 | Potency, µM (top dose mostly 41.8 µM), inactives show top-dose activity change, negative = inhibition, hits mostly inhibitors | 340,000 compounds, 3.4% hits; active = well fitted inhibition curve with a large enough effect; inconclusive = small, poorly fitted or top-dose-only effect, or another doubt; inactive = no such curve, though single readings can be large or run the other way; also: potency is read from the fitted curve at half-maximal effect; % is scaled to controls: 0 for no effect and ±100 for the full control effect
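Infectious HCVcc-Cre (~0.5 moi) was added to cells just after compound, with cells seeded 4 h earlier at 1,000 per well. Luciferase activity after 44 h culture reported infection; substrate was incubated 15 min at room temperature before reading.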
MARV entry inh = blocks Marburg virus binding to or entry into cells | 300,000 compounds, 1.8% hits | Marburg virus pseudotyped entry inhibition, cell reporter | Potency, µM (highest dose often 37.8 µM), for the others: at the top dose activity change, negative = inhibition, usual class: inhibitors; calls by dose curve; tested in HEK293 cells; also: potency is read from the fitted curve at half-maximal effect; % is scaled to controls: 0 for no effect and ±100 for the full control effect
HCMV inh = inhibitors of human cytomegalovirus; AID 1259415; HFF cells, HCMV-luciferase reporter, 72 h; stronger effect = lower value; activity change, negative = inhibition, % at 57.5 µM; 410,000 compounds, 4.5% hits; in the data active = activity change below about -60%; inconclusive = no clear call, values can overlap the other calls; inactive = above about -39%; also: % is scaled to controls: 0 for no effect and ±100 for the full control effect
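Two compound doses tested in HFFs infected with HCMV-luciferase, MOI 1 PFU/cell, 72 h at 37C. Lysate luminescence read with OneGlo; data normalized against buffer-only and 10uM Salinomycin inhibitor controls.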
Active calls of the source: *; ? = inconclusive; / = no result shown; [ ] = remark or other dose. Rows were chosen to be rich in hits. Some 8% of all compounds tested hit in one or more screens of this group.

SMILES	LASV entry inh	FMDV antiviral	SARS PLP yeast	HCV inhibitor	MARV entry inh	HCMV inh
COc1cc2ncnc(NCc3cc(F)ccc3F)c2cc1OC	?	-1.5%	-2.1%	1.4%	2.7%	-8.7
Cc1cc(Br)c(NC(=O)CCl)c(Br)c1	-14.2%	?	2.6%	-15.4%	?	-65.8*
O=C(Cc1csc(NC(=O)Nc2ccc(Cl)cc2)n1)NC1CCCC1	-26.9%	-9.5%	-5.9%	7.08µM*	?	?
CCOc1ccc(CN(C)C(=O)c2ccc3c(c2)NC(=O)C(C)S3)cc1OC (centres undefined)	/	?	-15.7%	12.6µM*	/	-18.5
CCOCCCNC(=O)c1ccc(NC(=O)N2CCCCc3ccccc32)cc1	?	-10.5%	/	/	/	-3.6
CCCC(=O)C1=C(c2cccc(OC)c2)N(C(=O)CCC)n2c(C)nnc2S1	-10.4%[46.1 µM]	-17.2%	/	/	/	-95.2*
CCOC(=O)Cc1csc(N/N=C/c2ccc(Cl)cc2)n1	-8.8%	-29.0%	-0.5%	-11.8%	?	-23.3
CC1(C)Cc2c(c(-c3ccco3)nc3sc4c(NCCCO)ncnc4c23)CO1	/	?	1.5%	?	/	-65.3*
CCC(C(=O)N1CCN(c2cc(Cl)ccc2C)CC1)n1nc(C)n2c(cc3occc32)c1=O (centres undefined)	-21.3%[46.1 µM]	?	/	/	?	-29.0
Nc1ncnc2c1ncn2[C@@H]1O[C@H](COP(=O)(O)OP(=O)(O)OP(=O)(O)O)[C@@H](O)[C@H]1O	/	-16.3%	/	0.562µM*	/	/
COCC(=O)N1CCC[C@@]2(CCN(C(=O)Nc3cccc(C#N)c3)C2)C1	/	-7.2%	/	/	/	/
Cc1csc(NC(=O)c2cc3c(s2)-c2ccccc2OC3)n1	14.8%	-7.3%	15.8%	11.2µM*	?	18.2
COc1ccc(OCC(=O)Nc2cccc3cccnc23)cc1	1.9%	8.7%	-5.9%	-19.2%	-22.3%	1.8
O=C(Cc1c[nH]c2ccccc12)N/N=C/c1ccc(F)cc1	?	-2.6%	1.4%	9.3%	0.1%	21.8
COc1ccc(-c2c(C(=O)c3ccccc3)[nH]c(N)c2C(=O)c2ccccc2)cc1OC	/	-22.3%	/	/	/	-70.4*
CCOC(=O)c1c(C)[nH]c(CCC(=O)NCCCN2CCN(c3ccccc3F)CC2)c1C	11.1%[46.1 µM]	-18.9%	/	/	/	-30.2
COc1cc(CCCN2C(=S)NC[C@H]2Cc2ccc(O)cc2)cc(OC)c1OC	/	-20.5%	0.2%	11.2µM*	/	-12.7
Cc1[nH]c2ccc(OC(F)(F)F)cc2c1CCNCc1ccc(Cl)cc1	?	-16.7%	-3.9%	?	?	-99.2*
CCc1nc2ccccc2nc1N1CCN(S(=O)(=O)c2ccccc2)CC1	?	?	-0.8%	5.2%	?	-68.5*
O=C(Nc1ccc(NC(=O)C2CC2)nc1)c1ccco1	?	72.8%	2.1%	4.2%	?	11.3
COc1ccc(-n2ccnc(NCCc3ccc(S(N)(=O)=O)cc3)c2=O)cc1Cl	-18.4%[46.1 µM]	-16.8%	/	/	/	-14.7
COc1ccc(Br)cc1CN(C)C(=O)c1ccc2c(c1)NC(=O)C(C)S2 (centres undefined)	2.8%	24.9%	-1.5%	14.2%	27.1%[46.1 µM]	34.3
CNc1ccccc1C(C)(C)c1cc(C)[nH]n1	/	-26.6%	7.1%	1.0%	/	-65.0*
Cc1ccc(NC(=O)CN2CCSc3ccc(S(=O)(=O)N4CCCC4)cc32)cc1C	-14.4%[46.1 µM]	0.0%	/	/	/	-25.9
COc1ccc(S(=O)(=O)Oc2ccc(C(=S)N3CCOCC3)cc2OC)cc1	-20.7%	?	1.9%	?	?	-16.2
SMILES	LASV entry inh	FMDV antiviral	SARS PLP yeast	HCV inhibitor	MARV entry inh	HCMV inh
CC1CN(S(=O)(=O)c2cccc(C(=O)Nc3ccc4c(c3)CCC4)c2)CC(C)O1 (centres undefined)	?	11.3%	-34.1%	?	11.2µM*	?
COc1ccc(CN2CCCC(n3cc(C(=O)N4CCCCC4)nn3)C2)c(OC)c1C (centres undefined)	/	-3.6%	/	/	/	/
CCOC(=O)C1(CCCc2ccccc2)CCN(Cc2cnc(C)s2)CC1	?	?	-1.4%	?	?	30.7
Oc1c(C(c2ccccc2Cl)N2CCCC2)sc2nc(-c3ccco3)nn12 (centres undefined)	7.2%[46.1 µM]	-0.2%	/	/	/	14.9
O=S(=O)(c1ccccc1C(F)(F)F)N1CCN(c2ncnc3sccc23)CC1	?	?	-13.7%	?	?	?
COc1ccc(OC)c(-c2csc(NC(=O)CSc3ccc([N+](=O)[O-])cc3)n2)c1	?	?	-9.7%	10µM*	?	-31.9
O=C(Nc1ccccc1)OC[C@@H]1C=CS(=O)(=O)N1Cc1ccc(Br)cc1	/	-7.6%	/	/	/	-100.9*
CN1C(=O)C(O)(CC(=O)/C=C/c2ccco2)c2ccccc21 (centres undefined)	?	-21.4%	0.4%	5.3%	17.7%[46.1 µM]	-28.0
COC(=O)[C@](O)(c1ccc(NC(=O)c2ccco2)c(OC)c1)C(F)(F)F	/	/	/	/	5.6%[46.1 µM]	/
COc1ccc(C(=O)OC2=C(C(=O)c3ccccc3)N(C)S(=O)(=O)c3ccccc32)cc1OC	6.2%[46.1 µM]	-21.1%	/	/	14.9%[46.1 µM]	12.8
CCc1ccccc1NC(=O)CN1C(=O)COc2ccc(S(=O)(=O)N3CCCCCC3)cc21	4.4%[46.1 µM]	-9.2%	/	/	/	-1.6
Cc1ccc(S(=O)(=O)N(CC(=O)NCc2ccco2)C2CCCCC2)cc1	-19.7%	/	-13.8%	3.55µM*	-13.0%	64.0
CCOC(=O)C1=C(c2cccc(Oc3ccccc3)c2)NC(=S)NC1C (centres undefined)	?	-21.9%	-4.2%	8.91µM*	?	?
CCOC(=O)C1CCN(C(=O)Cn2c(=O)c3cccn3c3cccnc32)CC1	/	-12.7%	3.0%	11.2µM*	/	0.0
CC(=O)Nc1ccc(NC(=O)CSc2nc3ccccc3c(=O)n2CCCN2CCOCC2)cc1	8.1%	7.3%	-5.3%	25.7%	2.9%	-8.5
O=C(O)C[C@H](NC(=O)COc1ccc(Cl)cc1Cl)C(=O)O	/	/	/	/	0.5%	/
Cc1ccc2[nH]c3c(c2c1)CN(C(=O)CN1CCN(C(=O)c2ccco2)CC1)CC3	/	/	0.0%	/	/	7.3
Cc1cccc(N2CCN(C(c3ccccc3)c3nnc(-c4ccccc4Cl)o3)CC2)c1C (centres undefined)	?	-7.3%	/	/	7.4%[46.1 µM]	3.2
CC(C)Nc1nc(-c2ccccn2)nc(-c2ccccc2)c1C#N	-5.2%[46.1 µM]	-15.2%	3.2%	8.4%	1.2%[46.1 µM]	-67.3*
O=C(O)c1ccc2c3n(nc2c1)-c1ccc(Cl)cc1CO3	/	7.94µM*	-3.5%	54.8%	/	59.8
COc1ccc2nc(NC(=O)c3cccs3)sc2c1	?	-9.0%	-3.8%	-3.3%	6.31µM*	18.1
CCC(=O)C1=C(c2ccc(F)cc2)N(C(=O)CC)n2c(nnc2-c2ccc(OC)cc2)S1	?	?	/	/	/	4.5
Cn1c2ccccc2c2c(C(=O)N3CCN(c4cccc(Cl)c4)CC3)cn(C3CCCCC3)c(=O)c21	?	-21.5%	/	/	7.08µM*	?
